{"source": "PubChem BioAssay AID1851", "about": "(National Center for Advancing Translational Sciences (NCATS), 2009)", "note": "The campaign covered roughly 16,000 compounds. About 5,700 (36%) were called active. Inconclusive results (about 24%) are left out. Calls follow the shape of the dose curve; as a rule, active = well fitted curve in the direction sought with a large enough effect; inconclusive = small, poorly fitted or top-dose-only effect, or effect the other way; inactive = no such curve, though single readings can be large or run the other way. This is one part of the list. % is scaled to controls: 0 for no effect and ±100 for the full control effect."}
{"target": "Cytochrome P450 1A2 (Homo sapiens) (UniProt P05177)", "sequence (P05177 whole entry, looked up)": "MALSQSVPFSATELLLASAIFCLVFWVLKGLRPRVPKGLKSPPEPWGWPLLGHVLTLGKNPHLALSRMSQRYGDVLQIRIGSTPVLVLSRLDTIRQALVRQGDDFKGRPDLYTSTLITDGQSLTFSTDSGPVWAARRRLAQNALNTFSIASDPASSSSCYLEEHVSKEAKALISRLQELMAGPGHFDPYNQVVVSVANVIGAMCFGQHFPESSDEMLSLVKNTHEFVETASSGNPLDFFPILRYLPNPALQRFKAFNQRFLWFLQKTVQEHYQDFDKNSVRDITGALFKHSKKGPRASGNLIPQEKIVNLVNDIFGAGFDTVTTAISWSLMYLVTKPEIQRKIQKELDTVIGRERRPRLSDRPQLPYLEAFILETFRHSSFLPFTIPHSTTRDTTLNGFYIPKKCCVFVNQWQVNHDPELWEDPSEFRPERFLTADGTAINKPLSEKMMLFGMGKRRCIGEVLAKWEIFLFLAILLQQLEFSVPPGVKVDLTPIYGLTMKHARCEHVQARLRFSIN", "experiment": "Cytochrome panel assay with activity outcomes", "settings": "recombinant CYP, pro-luciferin dealkylation, luminescence, p450-cyp1a2; series mostly up to 57.1 µM; activity, negative = inhibition: at the top concentration"}
{"compound": "NNC(=O)c1ccc[n+](CCc2ccccc2)c1", "activity, negative = inhibition": "-20.6% [at 11.4 µM] (inactive)"}
{"compound": "CS(=O)(=O)N(CC(=O)Nc1cccc(F)c1)c1cccc([N+](=O)[O-])c1", "activity, negative = inhibition": "-3.74% (inactive)"}
{"compound": "CCCC1(C(=O)OC)C=C2C(=C(C(C)C)C(=O)C2C)CN1", "note": "(stereo not drawn)", "activity, negative = inhibition": "-20.3% (inactive)"}
{"compound": "O=C1c2ccccc2C(=O)N1CC1CCCO1", "note": "(stereo not drawn)", "AC50": "14.1 µM (active)"}
{"compound": "Cc1nc2cnc(N(C)C)nc2n(Cc2cccs2)c1=O", "AC50": "1.26 µM (active)"}
{"compound": "O=c1oc(-c2cccs2)nc2ccc(Br)cc12", "AC50": "2.51 µM (active)"}
{"compound": "O=c1c(-c2cccs2)nc2cnc(N3CCNCC3)nc2n1-c1ccccc1", "AC50": "2.51 µM (active)"}
{"compound": "Cc1cc(NC(=O)c2ccc(S(=O)(=O)N(C)C)cc2)n(-c2ccccn2)n1", "activity, negative = inhibition": "-5.86% (inactive)"}
{"compound": "COc1ccccc1CN1CCCC2(CCN(C(=O)c3ccco3)CC2)C1", "activity, negative = inhibition": "-20.3% (inactive)"}
{"compound": "COc1ccc(Cc2nnc(NC(=O)CSc3ccc(C)cc3)s2)cc1OC", "activity, negative = inhibition": "-19.1% (inactive)"}
{"compound": "CN(C)c1ncc2nc(-c3cc(F)cc(F)c3)c(=O)n(CCC#N)c2n1", "activity, negative = inhibition": "-15.7% (inactive)"}
{"compound": "CN1CCN(c2ccnc(-c3ccc(N(C)C)cc3)n2)CC1", "AC50": "0.794 µM (active)"}
{"compound": "COC(=O)[C@@]1(Cc2ccc(OC)cc2)[C@H]2c3cc(C(=O)N4CCCC4)n(CCn4cc([N+](=O)[O-])nc4C)c3C[C@H]2CN1C(=O)c1ccccc1", "activity, negative = inhibition": "2.38% (inactive)"}
{"compound": "CCCCNC(=O)c1cc2nc3c(c(C(F)(F)F)n2n1)CCc1ccccc1-3", "AC50": "2.51 µM (active)"}
{"compound": "CC(=O)OCC(=O)[C@]12OC(C)(C)O[C@@H]1C[C@H]1[C@H]3CC=C4C[C@@H](O)CC[C@]4(C)[C@H]3CC[C@]12C", "activity, negative = inhibition": "4.12% [at 11.4 µM] (inactive)"}
{"compound": "CCc1cc(C(c2ccccc2OC)N2CCOCC2)c(NC(=O)c2ccccc2)s1", "note": "(stereo not drawn)", "activity, negative = inhibition": "-23.9% (inactive)"}
{"compound": "Cc1ccc(OCCCOc2cccc3cccnc23)cc1C", "AC50": "2.82 µM (active)"}
{"compound": "COC(=O)Cn1cc(/C=N/NC(=O)c2ccc(C#N)cc2F)c2ccccc21", "AC50": "3.55 µM (active)"}
{"compound": "CCCCn1c(=N)n(CC(=O)c2ccco2)c2ccccc21", "AC50": "8.91 µM (active)"}
{"compound": "NCCSCCc1ccccc1", "AC50": "5.01 µM (active)"}
{"compound": "CCC(C)[C@H](NC(=O)Nc1ccc(Oc2ccccc2)cc1)C(=O)O", "note": "(stereo partly drawn)", "activity, negative = inhibition": "-5.08% (inactive)"}
{"compound": "COc1cc2c(cc1OC)CN(C(=S)Nc1ccccc1)CC2", "AC50": "12.6 µM (active)"}
{"compound": "Cc1noc(C)c1-c1ccc2ncnc(NCc3cccs3)c2c1", "AC50": "0.398 µM (active)"}
{"compound": "CN1CCN(c2ncc3ncc(=O)n(-c4ccccc4)c3n2)CC1", "AC50": "2.51 µM (active)"}
{"compound": "Nc1ccccc1C(=O)/C=C\\c1ccc2c(c1)OCO2", "activity, negative = inhibition": "-4.77% [at 11.4 µM] (inactive)"}
{"compound": "CCc1cc[n+](-c2nc3ccccc3nc2C(=C=[N-])C#N)cc1", "activity, negative = inhibition": "-14% (inactive)"}
{"compound": "CC1=CC(=C2C(=O)c3ccccc3C2=O)C=C(C)N1Cc1ccco1", "AC50": "1.58 µM (active)"}
{"compound": "c1ccc(Nc2ncnc3ccc(-c4ccc5c(c4)OCO5)cc23)cc1", "AC50": "0.251 µM (active)"}
{"compound": "O=C(O)CSc1ncccc1[N+](=O)[O-]", "activity, negative = inhibition": "2.52% [at 11.4 µM] (inactive)"}
{"compound": "N#C/C(=C\\c1cccs1)C(=O)NCC1CCCO1", "note": "(stereo not drawn)", "AC50": "12.6 µM (active)"}
{"compound": "C=CCNC(=O)C1CCN(S(=O)(=O)CC)CC1", "activity, negative = inhibition": "-0.27% (inactive)"}
{"compound": "Cc1cc(C)c(/C=C2/C(=O)Nc3ccccc32)[nH]1", "AC50": "0.794 µM (active)"}
{"compound": "CCCOc1ccc(C(=O)NNC(=S)NC(=O)CC)cc1", "activity, negative = inhibition": "-5.86% (inactive)"}
{"compound": "COC(=O)[C@H](N)Cc1ccc(Cl)cc1", "AC50": "3.16 µM (active)"}
{"compound": "COc1ncc2nc(-c3ccccc3)c(=O)n(C)c2n1", "AC50": "1.58 µM (active)"}
{"compound": "NC(=NCc1ccc(Cl)c(Cl)c1)NC(=O)c1nc(Cl)c(N)nc1N", "AC50": "10 µM (active)"}
{"compound": "COc1ccc2[nH]cc(C=O)c2c1", "AC50": "7.08 µM (active)"}
{"compound": "O=C(NCCc1ccccc1)C(=O)NN=C1CCCC1", "AC50": "12.6 µM (active)"}
{"compound": "COc1ccccc1CN1CCCC2(CCN(C(=O)c3csnn3)CC2)C1", "activity, negative = inhibition": "-22.1% (inactive)"}
{"compound": "COc1cc2ccc([C@H](C)NCC#N)cc2cc1OC", "AC50": "0.501 µM (active)"}
{"compound": "CC(C)CO/N=C1/C[C@@H](O)[C@@H](O)[C@@H]2[C@@H]3C(=O)N(C[C@@H]4CCCO4)C(=O)[C@H]3CC[C@H]12", "activity, negative = inhibition": "-4.99% [at 11.4 µM] (inactive)"}
{"compound": "CCCNC(=O)c1c(C)cc(=O)oc1C", "AC50": "11.2 µM (active)"}
{"compound": "CCC(CC)c1nnc(NC(=O)c2cccc(S(=O)(=O)N3CCc4ccccc43)c2)s1", "activity, negative = inhibition": "-6.18% (inactive)"}
{"compound": "Cc1nc2cnc(Oc3ccccc3)nc2n(-c2ccccc2)c1=O", "AC50": "10 µM (active)"}
{"compound": "Nc1nnc(SCCOc2cccc(Br)c2)s1", "AC50": "5.01 µM (active)"}
{"compound": "CC(=O)n1nc(-c2ccco2)nc1N", "AC50": "10 µM (active)"}
{"compound": "Cc1noc(C)c1-c1cc(Nc2ccccc2)ncn1", "AC50": "1.26 µM (active)"}
{"compound": "CCOCC(=O)Nc1c(C(=O)Nc2ccccc2OC)oc2ccccc12", "AC50": "0.398 µM (active)"}
{"compound": "Cc1sc(NC(=O)c2ccc(OCC(C)C)cc2)c(C(N)=O)c1-c1ccc(Cl)cc1Cl", "activity, negative = inhibition": "5.63% (inactive)"}
{"compound": "OC(c1ccccc1)(c1ccc(F)cc1)C(c1ccccc1)N1CCOCC1", "note": "(stereo not drawn)", "activity, negative = inhibition": "-5.57% (inactive)"}
{"compound": "CCCc1cc(C(=O)Cc2nc3ccccc3s2)c(O)cc1O", "AC50": "2.24 µM (active)"}
{"compound": "CCc1nc(N[C@H](C(=O)O)C(C)CC)c2oc3ccccc3c2n1", "note": "(stereo partly drawn)", "activity, negative = inhibition": "-23.2% (inactive)"}
{"compound": "CC(C)(C)C(=O)OCc1cn(-c2ccc(Cl)cc2)nn1", "AC50": "0.708 µM (active)"}
{"compound": "c1ccc(CN2c3ccccc3-c3nc4ccccc4n3C2c2ccccn2)cc1", "note": "(stereo not drawn)", "AC50": "4.47 µM (active)"}
{"compound": "Cc1ccccc1N(C(=O)Cc1cccs1)C(C(=O)NCC1CCCO1)c1cccnc1", "note": "(stereo not drawn)", "activity, negative = inhibition": "-0.125% (inactive)"}
{"compound": "O=C(NCC1CCCO1)C(c1cccnc1)N(C(=O)Cc1cccs1)c1cccnc1", "note": "(stereo not drawn)", "activity, negative = inhibition": "3.77% (inactive)"}
{"compound": "N=C(N)S[C@H]1c2ccccc2-c2cc([N+](=O)[O-])ccc21", "AC50": "0.158 µM (active)"}
{"compound": "Cc1cnn(-c2cc(N/N=C/c3ccccc3)ncn2)c1", "AC50": "2 µM (active)"}
{"compound": "CC(=O)Nc1ccc(NC(=O)Cn2c(-c3ccc(F)cc3)cnc2SCC(=O)Nc2c(C)cccc2C)cc1", "activity, negative = inhibition": "1.9% (inactive)"}
{"compound": "Cc1ccc(NC(=O)/C(=C\\c2cccc([N+](=O)[O-])c2)NC(=O)c2cccs2)cc1", "activity, negative = inhibition": "-27.3% (inactive)"}
{"compound": "CCC(=O)N1CCN(C(=O)c2ccccc2)CC1", "AC50": "inactive"}
{"compound": "CC(=O)NC1(c2cccc(F)c2)CCN(CC(=O)NC2CCCCC2)CC1", "activity, negative = inhibition": "-13.1% (inactive)"}
{"compound": "Cc1ccc(C)c(S(=O)(=O)NCc2ccc(C(=O)N3CCC(Cc4ccccc4)CC3)cc2)c1", "activity, negative = inhibition": "-9.01% (inactive)"}
